# Data published in PubChem BioAssay (NCI).
# Compounds without any hit were thinned out: in the full panel of roughly 83,000, 20% have a hit.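 Negative percent growth values reflect cell death: -40 means 40% of the cells present at the start died, and -100 means all died.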 Calls of active or inactive are those of the source.
# Test system: LOX IMVI melanoma
# Assay: NCI-60 one-dose screen, 48 h (100 = growth as untreated, 0 = no growth, -100 = all killed)
# Settings: 10 µM unless noted
# Experimental: Growth inhibition of the LOX IMVI human tumor cell line is measured as a screen for anti-cancer activity. Cells are grown in 96 well plates and exposed to the test compound for 48 hours. Compounds are tested at a single concentration, which is 10^-5 M for most compounds. The reported endpoint is percent growth (GI% or GIPRCNT), where numbers from 0 - 100% represent growth inhibition, and numbers from -100% - 0 represent cell death. For example, a value of 40 represents 60% growth inhibition. A value of 0 means no net growth occurred over the course of the experiment. A value of -40 indicates 40% of cells at the beginning of the experiment died by the end of the experiment. A value of -100 means all cells are dead at the end of the experiment.
# NCI-60 Human Tumor Cell Lines Screen was performed using the standard one-dose NCI protocol, which is described in more detail at https://dtp.cancer.gov/discovery_development/nci-60/default.htm.
# Compounds with GIPRCNT values below 10 were considered active. Activity score was based on GIPRCNT using the following formula: […]
# Score is 0 for GIPRCNT values of 100 or above, 50 for GIPRCNT values of 0, and 100 for GIPRCNT values of -100.
row,SMILES,growth
1,N#Cc1cccc(-c2c(-c3ccc4ccccc4c3)oc3ccccc3c2=O)c1,50.7% (inactive)
2,COc1cccc([C@H]2c3[nH]c4ccccc4c3C[C@H]3C(=O)N(CCCCCCC(=O)NO)CC(=O)N23)c1,49.4% (inactive)
3,O=C1/C(=C/c2cccs2)SC(=S)N1CCCN1CCOCC1,89.1% (inactive)
4,CCCC(=O)NC(c1ccc2c(c1)OCO2)c1ccc2cccnc2c1O (stereo not given),12% (inactive)
5,CCOC(=O)c1c(C)c2c(n1C)CSc1cc(C(=O)c3ccccc3)c(=O)[nH]c1-2,91.1% [100 µM] (inactive)
6,Nc1ncnc2c1N=C(c1ccc3c(c1)OCO3)CC(c1cccc(Nc3ccnc4cc(Cl)ccc34)c1)N2 (stereo not given),27.2% (inactive)
7,O=C(CSc1nc2ccc([N+](=O)[O-])cc2[nH]1)Nc1cccc(C(F)(F)F)c1,26.9% (inactive)
8,CN([O-])c1nc(N(C)[O-])nc(N2CCOCC2)n1.CN([O-])c1nc(N(C)[OH2+])nc(N2CCOCC2)n1.[Fe+3],38.9% [100 µM] (inactive)
9,COc1ccc(C(=O)Nc2ncc(Cc3ccc(F)cc3)s2)cc1,20% (inactive)
10,Nc1nc(=S)c2ncn(C3OC(COP(=O)(O)O)C(O)C3O)c2[nH]1 (stereo not given),3.07% (active)
11,CC(C)(C)n1cc(-c2ccnc(NCCCNS(=O)(=O)c3ccc(F)cc3)c2)c(-c2cccc(F)c2)n1,33.7% (inactive)
12,COc1ccc(/C(C)=C(/c2ccc(OCCCN(C)C)cc2)c2ccc(OC(=O)Cc3ccccc3)cc2)cc1,-5.23% (active)
13,Cc1ccc(CNc2ccc(Cl)cc2NCc2ccc(C)c(O)c2)cc1O,2.86% (active)
14,CCNc1nc(-c2ccc(Cl)c(OC)c2)c(-c2ccnc(NCCCNS(=O)(=O)c3ccc(Cl)cc3)n2)s1,56.3% (inactive)
15,CN1CCN(Cc2ccc(NC(=O)c3cncc(C#Cc4cnc(N)c5ccccc45)c3)cc2C(F)(F)F)CC1,-92.1% (active)
16,Cc1c(-c2nc3ccc(F)cc3c(=O)[nH]2)c2ccccc2n1C,34.5% (inactive)
17,CCN(CC)c1nc(SCc2ccccc2Cl)ncc1C,95.9% (inactive)
18,Cc1ccc(S(=O)(=O)N2CCCC2CO)cc1 (stereo not given),86.3% (inactive)
19,C=CCn1c(SCC(=O)Nc2ccc(C(=O)/C=C/c3ccc(Cl)cc3)cc2)nnc1-c1cc(-c2ccc(S(N)(=O)=O)cc2)nc2ccccc12,92.3% (inactive)
20,C=C(C)[C@@H]1CC[C@]2(C(=O)OC)CC[C@]3(C)[C@H](CC[C@@H]4[C@@]5(C)C/C(=C/NC(N)=S)C(=O)C(C)(C)[C@@H]5CC[C@]43C)[C@@H]12,90.2% (inactive)

row,SMILES,growth
1,O=C1N[C@@H]2NC(=[N+]3CCOCC3)N[C@@H]2N1,98.3% (inactive)
2,CC12CCC3c4ccccc4CCC3(CO1)C2 (stereo not given),101% (inactive)
3,N#C/C(=C\c1ccc(Br)cc1)n1nnc2ccc(F)cc21,-63.7% (active)
4,c1cc2[nH]ncc2cc1-c1nc2ccc3[nH]ncc3c2c2c1CCCC2,16.2% (inactive)
5,CCCCCCCCCCCCCCCCCCOc1ccccc1CC(=O)OCC[N+]1(C)CCCC1,-94.4% (active)
6,Cn1c(=O)c2c(nc(NC3=NS(=O)(=O)c4ccccc43)n2CC(=O)N2CCc3ccccc32)n(C)c1=O,91.2% (inactive)
7,O=C1c2c(c3c4ccccc4[nH]c3c3ccc4ccccc4c23)C(=O)N1CCN1CCCCC1,30.2% (inactive)
8,CN(CCOc1ccc(C#N)cc1)CCOc1ccc(C#N)cc1,84.9% (inactive)
9,Cc1ccccc1Cn1cnc2ccc(-c3cc(NC(=O)c4ccc(NC5CCN(C)CC5)cc4)n[nH]3)cc21,56.7% (inactive)
10,O=C1NCCC12CCN(c1c(Cl)cncc1-c1ccc(O)cc1)CC2,87.7% (inactive)
11,CN1CCN(c2ccc(NC(=O)c3cncnc3Nc3ccc(OCc4ccccn4)c(Cl)c3)cc2)CC1,-22.1% (active)
12,CCSc1nc(NC)c2cc(-c3ccc(C(F)(F)F)cc3)ccc2n1,106% (inactive)
13,CCN(CC)CCNC(=O)c1cn2ncnc(Oc3ccc(NC(=O)Nc4ccc(Cl)c(C(F)(F)F)c4)c(F)c3)c2c1C,-95.4% (active)
14,COc1ccc2cc(-c3ccc(NC(C)=O)c(=O)o3)ccc2c1,104% (inactive)
15,CC1=C(CCC(C)N(C)Cc2ccc(OCCCN3CCCC3)cc2)C(C)(C)CCC1 (stereo not given),-81.4% (active)
16,CN1C(=O)/C(=C/c2ccc(C(=O)Nc3ncc(Cc4ccc(Cl)cc4)s3)cc2)SC1=S,18% (inactive)
17,Cc1ccc(/C=C2\CN(C(=O)OC(C)(C)C)C/C(=C\c3ccc(C)cc3)C2=O)cc1,-63.2% (active)
18,COc1cc(/C=C/C(=O)c2cccc(Nc3nc(Nc4ccccc4)nc(Nc4ccccc4)n3)c2)cc(OC)c1OC,45.3% (inactive)
19,COc1ccccc1NC(=O)Cn1cc(CN2CCN(c3ccnc4cc(Cl)ccc34)CC2)nn1,95.1% (inactive)
20,O=C1C(Cl)=C(Oc2ccccc2)C(=O)c2ccccc21,85% (inactive)
